Assay outcomes: PubChem BioAssay, National Center for Advancing Translational Sciences (NCATS)
Sampled rows, rich in hits. Any-hit rate of the full collection: about 19%.
DT40 TDP1 CPT = growth inhibition of DT40 Tdp1-/-;hTDP1 cells with camptothecin (screen for TDP1 inhibitors); chicken DT40 Tdp1-/-;hTDP1 cells + 20 nM CPT, ATP luminescence, 48 h; Potency, µM (series often up to 46.2 µM), most hits filed as inhibitors; 420,000 compounds, 12% hits; AID 686979; further: nearly all actives have a fitted effect of over 55% in size
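Chicken DT40 Tdp1-/- cells stably complemented with human TDP1 were seeded at 400 cells/well in medium containing 20 nM camptothecin, exposed to pin-transferred compounds, and grown at 37 °C for at least 48 hr. Viability was read as ATP luminescence.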
DT40 TDP1 no CPT = qHTS for Inhibitors of human tyrosyl-DNA phosphodiesterase 1 (TDP1): qHTS in cells in absence of CPT | DT40 Tdp1-/- hTDP1 cells, no CPT, ATP luminescence, 48 h | Potency, µM (doses to about 46.2 µM), most hits filed as inhibitors | 420,000 compounds, 15% hits | AID 686978, 2013; further: nearly all actives have a fitted effect of over 55% in size
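Stably hTDP1-transfected Tdp1-null chicken DT40 cells were treated with library compounds minus camptothecin and grown for at least 48 hr at 37 °C, after which cellular ATP was quantified by luminescence.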
HepG2 tox = counter-screen for TGF-b inhibitors: cytotoxicity in HepG2 cells; HepG2 CAGA-GFP viability, ATP luminescence, 18 h; Potency, µM (doses to about 46.1 µM), usual class: cytotoxic; 410,000 compounds, 0.76% hits; AID 588856
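HepG2 CAGA-GFP cells (1000/well, DMEM with 1% FBS) received compound, then TGF-beta at 500 pg/mL final, and were incubated 18 hours at 37 degrees C. Viability was read by CellTiter-Glo luminescence. Media-only wells were set as complete cell-killing and DMSO as no toxicity.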
IL-1B inflam inh = inhibitors of inflammasome signaling (IL-1 beta secretion); activity change, % at 57.5 µM; AID 743279; 360,000 compounds, 4.7% hits; THP-1 LPS/ATP IL-1B secretion, AlphaLISA, 16 h; stronger effect = lower value; in the data active means activity change below about -50%; inconclusive means mostly about -30% to -49%
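THP-1 cells pretreated 1 hr with compounds (up to 57.5 uM final), then stimulated with LPS (250 ng/mL final) plus ATP (1.25 mM final); secreted IL-1B measured by AlphaLISA after 16 hr, decreased signal indicating inhibition.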
TDP1 inh = blocks human tyrosyl-DNA phosphodiesterase 1; Q9NUW8; recombinant TDP1, AlphaScreen DNA substrate cleavage; Potency, µM (top dose mostly 130 µM), actives largely listed as inhibitors; 350,000 compounds, 0.28% hits; AID 485290; further: nearly all actives have a fitted effect of over 40% in size
Target sequence (Q9NUW8 whole entry, looked up): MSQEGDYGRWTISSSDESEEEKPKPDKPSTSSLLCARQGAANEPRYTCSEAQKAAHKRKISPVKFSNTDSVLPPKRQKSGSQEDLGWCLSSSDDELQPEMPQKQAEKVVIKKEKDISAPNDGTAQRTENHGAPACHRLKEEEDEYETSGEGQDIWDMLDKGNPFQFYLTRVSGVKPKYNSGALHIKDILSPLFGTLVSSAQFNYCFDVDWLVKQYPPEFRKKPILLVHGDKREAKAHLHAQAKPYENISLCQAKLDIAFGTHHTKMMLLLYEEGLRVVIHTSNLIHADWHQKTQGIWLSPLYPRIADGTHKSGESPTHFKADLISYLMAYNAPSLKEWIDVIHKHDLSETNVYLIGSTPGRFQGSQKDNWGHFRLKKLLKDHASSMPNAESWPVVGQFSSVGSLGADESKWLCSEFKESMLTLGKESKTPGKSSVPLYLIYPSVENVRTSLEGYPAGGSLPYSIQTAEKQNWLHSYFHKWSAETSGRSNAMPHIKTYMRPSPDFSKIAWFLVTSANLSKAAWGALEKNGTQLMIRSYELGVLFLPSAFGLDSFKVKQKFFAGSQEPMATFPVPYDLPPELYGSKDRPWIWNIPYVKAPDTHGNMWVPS
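Enzyme-compound mixtures sat 15 min at room temperature, followed by a 5 min reaction with 15 nM final substrate and 10 min with AlphaScreen beads. Recombinant human Tdp1 was used at 1 nM final.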
TGFb inhibitor = blocks TGF-b signaling | HepG2 CAGA-GFP TGF-b/SMAD3 reporter, GFP fluorescence, 18 h; TGF-beta stimulated, 500 pg/mL final | Potency, µM (top dose mostly 46.1 µM), most hits filed as inhibitors | 410,000 compounds, 1.2% hits; further: nearly all actives have a fitted effect of over 65% in size
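Cell-based qHTS in HEPG2 carrying a CAGA-GFP Smad reporter; compounds added before 500 pg/mL final TGF-beta, 18 h incubation at 37 degrees C, GFP fluorescence quantified per cell by imaging cytometry.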
Numbers stand for hits; i = inactive; ? = inconclusive; nt = not tested or not shown; [ ] = dose if it differs, or a comment. Unless noted, the call rests on the fitted dose curve; in most records, active means well fitted curve in the direction sought with a large enough effect; inconclusive means small, poorly fitted or top-dose-only effect, or another doubt; inactive means no such curve, though single readings can be large; an effect the other way counts as inactive or inconclusive.

SMILES	DT40 TDP1 CPT	DT40 TDP1 no CPT	HepG2 tox	IL-1B inflam inh	TDP1 inh	TGFb inhibitor
Cc1cc(F)ccc1NC(=O)c1csc2c1CCC(C)C2 (centres undefined)	?	i	i	nt	i	?
CC(=O)[C@H]1CC[C@@H]2[C@H]3CC=C4C[C@@H](O)CC[C@]4(C)[C@H]3CC[C@]12C	nt	nt	nt	nt	i[21 µM]	nt
CC1(C(=O)NS(=O)(=O)c2ccccc2)CCN1C(=O)Cc1cc(F)ccc1F (centres undefined)	i	i	i	i	nt	i
CCOC(=O)C(=Cc1ccc(-c2ccsc2C(=O)OC)o1)C(=O)OCC	25.9µM	?	i	i	i	?
Nc1ccc2c(c1)C(=O)N(c1cccc3ccccc13)C2=O	i	i	i	i	nt	i
Cc1ccccc1C(=O)n1nc(-c2cccnc2)nc1NCc1ccc(F)cc1	?	?	i	nt	i	i
CC1=C(C(=O)N2CCCCCC2)CC(CC(=O)NCc2cccs2)C(=O)N1CCC1=CCCCC1 (centres undefined)	16µM	23µM	nt	i	nt	nt
O=C(CSc1ncnc2sc3c(c12)CCC3)N1CCOCC1	i	i	i	i	i	i
Cc1ccc(-c2noc(C3CCCN(C(=O)c4c(F)cccc4F)C3)n2)cc1 (centres undefined)	?	21µM	i	i	i	i
CCS(=O)(=O)c1ccc(O)c(NC(=O)/C=C/c2ccccc2)c1	i	i	i	i	i	i
CN1/C(=C/c2cccc[n+]2C)Sc2ccccc21	0.581µM	0.326µM	i	-67.0	nt	?
O=C(COc1ccccc1)NCC(=O)N/N=C/c1ccc(Br)cc1	i	i	i	i	i	i
Cc1c(CN2CCOc3ccc(C(C)(O)COc4ccccc4)cc3C2)cnn1C (centres undefined)	i[9.04 µM]	i	nt	nt	nt	nt
COc1ccc(-c2noc(-c3ccc(NC4CCCC4)c([N+](=O)[O-])c3)n2)cc1	i	i	i	nt	i	?
CCOC(=O)c1cccc(NC(=O)NCc2cccn2Cc2ccccc2)c1	?	?	i	nt	i	i
NC(=O)[C@@H]1CCCN1C(=O)c1cc(COc2ccc(F)cc2F)on1	i	i	i	i	i	i
O=C(COC(=O)/C=C/c1ccc(Cl)c(Cl)c1)NC1CCS(=O)(=O)C1 (centres undefined)	10µM	18µM	i	i	i	i
CCCCNC(=O)c1nc(-c2cccs2)oc1-c1ccc(Cl)cc1	?	14.6µM	nt	i	nt	nt
CCOc1ccc(S(=O)(=O)N2CCN(CCNS(=O)(=O)c3ccc(C)cc3)CC2)cc1	i	?	i	?	i	i
CC1=CC(C)(C)N2C(=O)C(=O)c3cc(OC(=O)c4ccco4)cc1c32	0.65µM	1.2µM	i	i	i	?
Cn1c(=O)c2c(nc(Br)n2CC(=O)C23CC4CC(CC(C4)C2)C3)n(C)c1=O	23µM	18µM	i	i	i	i
Cc1cccc(NC(=O)CC2Nc3cccc4cccc(c34)NC2=O)c1 (centres undefined)	16µM	?	i	i	i	?
COc1ccc2c(=O)cc(-c3ccncc3)oc2c1OC	?	?	i	-96	nt	?
Cc1ccccc1C1c2[nH]c3ccccc3c2C[C@H]2C(=O)N(c3ccccc3C(=O)NCCN3CCOCC3)C(=O)N12 (some centres undefined)	?	?	i	i	nt	i
O=C(C[N+]12CCCc3cccc(c31)CCC2)c1ccc(Cl)c2ccccc12	i	i	i	nt	nt	i
SMILES	DT40 TDP1 CPT	DT40 TDP1 no CPT	HepG2 tox	IL-1B inflam inh	TDP1 inh	TGFb inhibitor
CC(C)c1cc(C(C)C)c(S(=O)(=O)NC(c2ccccn2)C23CC2C3)c(C(C)C)c1 (centres undefined)	?	16µM	nt	i	nt	nt
CC(C)c1ccc(C(=O)Nc2ccc(-c3nc4ccccc4s3)c(Cl)c2)cc1	6.51µM	7.31µM	i	nt	i	i
Nc1nnc2cc(Cl)ccc2n1	?	i	i	?	nt	i
O=C(/C=C/c1ccccc1[N+](=O)[O-])N1CCc2ccccc2C1	?	16.4µM	i	-53.3	nt	i
Cc1cccnc1NC(=O)CNC(=O)c1ccccc1	i	i	i	i	i	i
CCOc1ccccc1CNS(=O)(=O)c1ccc2c(c1)CCCN2C(C)=O	?	?	i	nt	i	i
COc1ccc(OC)c(C2CC(=O)c3c([nH]c(C(=O)OCC4CCCCC4)c3C)C2)c1 (centres undefined)	20.6µM	?	i	nt	i	i
COc1ccccc1CN(C)C(=O)CSc1nnc(C2CC2)n1C1CC1	?	16.4µM	i	i	i	i
CN(Cc1ccc(Cl)cc1)C(=O)COC(=O)c1ccc(-c2ccc(O)cc2)cc1	?	i	i	i	i	i
O=S(=O)(NCCc1csc(-c2cccnc2)n1)c1ccc(Cl)s1	12µM	23µM	i	i	i	?
c1ccc(CCNc2ncnc3scc(C4COc5ccccc5O4)c23)cc1 (centres undefined)	?	18µM	i	i	i	16µM
COc1cc(/C=C(\C#N)c2nc3ccccc3[nH]2)cc(OC)c1O	16µM	13µM	i	-60	i	i
O=C(CNc1cccc(C(F)(F)F)c1)N/N=C/c1cn(-c2ccccc2)nc1-c1ccccc1	16µM	?	i	?	i	i
COc1ccccc1NC(=O)c1ccc2c(=O)n3c(nc2c1)CCC3	i	?	i	i	i	i
CCN1C(=O)[C@H]2[C@@H](c3ccc(OC)cc3)N[C@]3(CCCN(Cc4ccc(Cl)cc4)C3=O)[C@H]2C1=O	?	?	i	i	nt	i
CC(=O)C1C(=O)c2c(cccc2[N+](=O)[O-])C1=Nc1ccc(S(N)(=O)=O)cc1 (centres undefined)	18.4µM	?	i	i	i	i
COc1ccc(/C=N/n2c(N)nc(-c3ccccc3)c2-c2ccccc2)cc1	26µM	16µM	i	?	i	?
Cc1nn(-c2ccccn2)c2c1-c1nc(N)sc1CC2	20µM	17.8µM	i	nt	nt	i
COc1ccccc1NC(=O)N1CCC(c2nc3cc(C)c(C)cc3[nH]2)CC1	3.7µM	1.8µM	i	i	i	?
Cc1cc(NC(=O)CSc2nnc(CNc3ccc(F)cc3)n2C2CCCCC2)no1	10µM	?	i	i	i	?
CC(=O)Nc1ccc(NC(=O)CSc2nccn2Cc2ccccc2)cc1	?	?	i	i	i	i
Cc1ccc(-c2cc(C(=O)NCc3ccco3)c3ccccc3n2)s1	?	?	i	i	i	i
CSCC[C@H](N)C(=O)N1CCC(C(=O)N[C@@H](C)C(=O)NCc2ccc(F)cc2)CC1	i	i	i	i	nt	i
COc1ccc(NC(=O)C2CCN(S(=O)(=O)c3cccs3)CC2)cc1OC	?	?	i	i	i	i
